Where “and” joins values, the source holds several entries; their conditions need not be identical. Equal entries are not always repeated. About 83,000 compounds went through this panel and 20% of them were active in at least one assay; those are over-represented in the sample as a whole.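 Note: values are percent growth. 100 is the growth of untreated cells, values between 100 and 0 indicate rising inhibition; between -100 and 0 indicates cell death.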 Calls of active or inactive are those of the source. How the source made its calls: active means growth percent below 10; inactive means the rest.

The experiment concerns MDA-MB-468 breast. Briefly: NCI-60 one-dose screen, 48 h (100 = growth as untreated, 0 = no growth, -100 = all killed). To be noted: 10 µM unless noted.
For the compound `CCCCCCCCCCn1cc[n+](C)c1`, the growth was -42.1% (active).
The figure for `c1ccc2cc3c(Nc4ccc(N5CCOCC5)cc4)ccnc3cc2c1` is 87.9% (inactive); for `Nc1ncnc2c1c(-c1cccc(OCc3ccccc3)c1)cn2C1CC(CN2CCC2)C1` (configuration not stated) it is -12.3% (active); for `NC(=O)c1c(NC(=O)c2ccccc2)sc2c1CCC(=O)C2` it is -5.34% (active).
For `Nc1cc(N)ncn1` the value was 101% (inactive).
With `COc1ccc(-c2nc(SCC(=O)c3ccc(Br)cc3)[nH]c(=O)c2C#N)cc1`, the growth is 100% (inactive).
Consider `CCCC(C)OCC(=O)O` (configuration not stated), for which the growth is 92.1% (inactive).
The figure for `O=C(Nc1ccc(N2CCNCC2)cc1)c1[nH]ncc1Nc1cc(C2CC2)ncn1` is 49.2% (inactive); for `O=C(c1nc2ccccc2[nH]1)C1C(c2ccc(Br)cc2)C2CC3CCCC[C@H]3N2[C@@]12C(=O)Nc1cc(Cl)ccc12` (some centres not stated) it is 12.5% (inactive).
Consider `COc1ccc(/C=C/C(=O)c2ccc(NC(=O)CSc3nnc(-c4ccc(Cl)cc4)n3-c3ccccc3)cc2)cc1`, for which the growth is 94.8% (inactive).
The figure for `O=c1c2cc(F)cc(Cl)c2sc2c(NCCCNCCO)nc3ccccc3c12` is 78.2% (inactive); for `CC(=O)Nc1cc2c(cc1Cl)Cc1cc(Cl)ccc1-2` it is -50.2% (active).
Consider `N#CSc1c[nH]c2ccc(/C=C/C(=O)/C=C(/C=C/c3ccc4[nH]cc(SC#N)c4c3)OB(F)F)cc12`, for which the growth is -49% (active).
In the case of `Cc1ccccc1NC(=O)Oc1ccc(Cl)cc1C(=O)c1ccccc1`, the growth is 88.2% (inactive).
Turning to `Nc1cc2c(cc1Br)-c1c(C(=O)O)cccc1C2O` (configuration not stated), the growth is 74.6% (inactive).
For `C=C(C)[C@@H]1CC[C@]2(C)[C@H](CC=C3[C@@H]4C[C@](C)(C(=O)N5CCN(C)CC5)CC[C@]4(C)CC[C@]32C)[C@@]1(C)CCC#N` the value was 38.3% (inactive).
Regarding `Cc1nc2sc(C(=O)Nc3cccc(Cl)c3C)c(N)c2cc1C(O)c1ccccc1` (configuration not stated), the growth is 18.5% (inactive).
The figure for `NCCOCCOc1ccccc1` is 118% (inactive).
In the case of `CO[C@H](C(=O)N[C@@H](CCCCNC(=O)OCc1ccccc1)C(=O)OC(C)(C)C)[C@@H]1Cc2cc3cc(OC4CC(OC5CC(O)C(O)C(C)O5)C(O)C(C)O4)c(C)c(O)c3c(O)c2C(=O)[C@H]1OC1CC(OC2CC(OC3CC(C)(O)C(O)C(C)O3)C(O)C(C)O2)C(O)C(C)O1` (some centres not stated), the growth was -37.5% (active).
Turning to `CC1(c2ccccc2)NC(=O)NC1=O` (configuration not stated), the growth was 105% (inactive).
For the compound `O=C(Nc1nccs1)c1noc2ccccc12`, the growth is 87.3% (inactive).
For the compound `COc1ccc(OC)c(Nc2nnc(-c3ccc(O)c(OC)c3)o2)c1`, the growth is 71.7% (inactive).
Consider `N#C/C(=C\c1ccc(-c2ccc(F)cc2)o1)C(=O)Nc1ncc(Cc2ccc(Cl)cc2Cl)s1`, for which the growth was -54.9% (active).
The figure for `CNC(=O)c1cc(Oc2cccc3nc(Nc4ccc(Cl)c(F)c4)ccc23)ccn1` is 51.3% (inactive).
For `O=C(/C=C/c1ccccc1)c1c[nH]c2ccccc2c1=O` the value was -52.7% (active).
Take `CC1(C)[C@@H](NOCCCN)CC[C@]2(C)[C@H]3C(=O)C=C4[C@@H]5C[C@](C)(C(=O)O)CC[C@]5(C)CC[C@@]4(C)[C@]3(C)CC[C@@H]12`: the growth is -39.5% [100 µM] (active).
Consider `COc1ccc(OC)c(Cn2cc3c(c2-c2ccccc2)CCc2cnoc2-3)c1`, for which the growth was 29.7% (inactive).
For `Fc1ccc(Nc2nc(Nc3ccc(-c4nc5ccccc5[nH]4)cc3)nc(N3CCCC3)n2)cc1` the value was 83.6% (inactive).
The figure for `C/C(Cc1ccccc1)=N\O` is 106% (inactive); for `Nc1nc2ncc(CNc3ccc(C(=O)NC(CCC(=O)NC(CCC(=O)NC(CCC(=O)NC(CCC(=O)NC(CCC(=O)O)C(=O)O)C(=O)O)C(=O)O)C(=O)O)C(=O)O)cc3)nc2c(=O)[nH]1` (configuration not stated) it is 131% (inactive); for `C=C(C)[C@H]1CC/C(C)=C/CC[C@]2(C)O[C@H]2CC/C(COC(=O)[C@@H](OC(C)=O)[C@H](NC(=O)c2ccccc2)c2ccccc2)=C\[C@@H]1O` it is 84.4% (inactive).
Consider `O=C(O)C1C2CCC1C(O)C2` (configuration not stated), for which the growth is 97.7% (inactive) and 110% (inactive).
The figure for `COc1cc2cc(Oc3ccc(NC(=O)Nc4ccccc4)cc3)c(C)nc2cc1OCCN1CCCCC1` is 79.5% (inactive); for `c1ccc2[nH]c(SSc3nc4ncncc4[nH]3)nc2c1` it is 11.3% (inactive).
With `O=C(Nc1ccc(I)cc1F)c1cc(Br)ccc1O`, the growth is -2.63% (active).
Turning to `CCNCC(=O)Nc1ccc(C(=O)OCC)cc1`, the growth is 111% (inactive).
For `CCOC(=O)c1c[nH]c2cc(OCC3CC3)c(OCC3CC3)cc2c1=O` the value was 107% (inactive).

Source of the values: PubChem BioAssay (NCI).
